The full list was thinned out, with hits kept by preference.
KDM5B inh = KDM5B demethylase inhibition. Q9UGL1. KDM5B demethylase, FDH-coupled NADH fluorescence (FDH is formaldehyde dehydrogenase). Potency, µM (top dose mostly 57.7 µM), hits mostly inhibitors. 220,000 compounds, 2.6% hits. AID 1347165; active means well fitted inhibition curve with a large enough effect; further: 0% is about no effect; nearly all actives have a fitted effect of over 70% in size
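KDM5BΔAP (200 nM final) in 50 mM HEPES pH 7.5, 0.01% Tween-20 was preincubated 10 min at RT with compound over a concentration range. Substrate mix (H3K4me3 12.5 µM, α-KG 25 µM, Fe²⁺, ascorbate, NAD⁺, FDH) was added, and NADH fluorescence change over 30 min gave dose-response curves.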
Numbers without * were called inactive; i = inactive; ! = not active in a repeat. Potency means the concentration at half of the fitted maximal effect.

SMILES	KDM5B inh
Cc1cc(C)c(CNC(=O)c2cc(-c3ccc(CN(C)C)cc3)cc3ncn(C)c23)c(=O)[nH]1	i
COc1ccc2[nH]c3c(c2c1)CCNC31CCN(Cc2ccc(F)cc2F)CC1	11µM*
COCCN1Cc2ccc(NCc3ccccc3)nc2C(C)(C(=O)NCc2ccccc2)C1 (stereo not drawn)	28µM*
CCc1ccc(-c2cc(C(F)(F)F)n3nc(C(=O)NCc4cnn(C)c4)cc3n2)s1	i
Cc1cnc(C)c(-c2cc(O)c3c(c2)CN(C(=O)c2ccncn2)CCO3)n1	25µM*
O=C(NCc1ccnc2[nH]ccc12)c1ccc(C(F)(F)F)cc1	35µM*!
Cc1cc(C)c(CNC(=O)c2nc(-c3ccccc3C)cc3c2ccn3C(C)C)c(=O)[nH]1	i
Cc1cc(F)cc(CN2CCc3nc(C(=O)Nc4ccccc4)oc3CC2)c1	28µM*
CCn1cnc2c1c(=O)n(CC(=O)NC(=O)NCc1ccccc1)c(=O)n2Cc1ccccc1	i
CC(C)CN1C(=O)c2cccn2CC1C(=O)NCc1cccc(C(F)(F)F)c1 (stereo not drawn)	i
CC(=O)Nc1cccc(-c2cc3c(ccn3C)c(C(=O)NCc3c(C)cc(C)[nH]c3=O)n2)c1	14µM*
CSc1ccccc1C(=O)Nc1ccccc1-c1ccccc1	i
CCOC(=O)c1ccc(NC(=O)N2CCc3c(nc4cc[nH]n4c3=O)C2)cc1	22µM*
O=S(=O)(c1cccc2nsnc12)N1CCCC1c1ccccc1Cl (stereo not drawn)	i
CCCc1noc(-c2cccn3c(CNC(=O)c4cc(F)ccc4Cl)nnc23)n1	25µM*
O=C(Nc1ccccc1Sc1ccccc1)C1CC=CCC1 (stereo not drawn)	i
O=C(COCc1cc(-c2ccc3c(c2)OCO3)on1)NC1CCCC1	i
N#Cc1cccc(NC(=O)c2nn(Cc3ccccc3)c(=O)c3ccccc23)c1	i
CC(C)CC(=O)Nc1ccc(C(N)=O)c(Cl)c1	i
CN(C)c1nc2c(c(=O)[nH]c(=O)n2C)n1Cc1ccccc1Cl	i
Cc1[nH]c2ccccc2c1SCCNC(=O)c1ccc(F)cc1	i
COC(=O)c1sc(S(=O)(=O)Nc2ccccc2Br)c(C(=O)OC)c1C	i
N#Cc1nc(-c2cccc3ccccc23)oc1N1CCN(Cc2ccccc2)CC1	i
CCC(=O)N[C@@H]1CN(Cc2ccccc2)C[C@H]1CN(C)C	i
O=C(c1ccc(Cl)c(Cl)c1)N1CCN(Cc2cc(=O)n3ccsc3n2)CC1	i
SMILES	KDM5B inh
COc1ccccc1-c1cc(C(=O)N2CCCC2)c2cnn(C)c2n1	i
CC1CCCCN1S(=O)(=O)c1cccc(C(=O)OCc2nnc(-c3ccc(Cl)cc3)o2)c1 (stereo not drawn)	i
CC(=O)N1CCC2(CC1)CN(C(=O)c1ccc(N)nc1)Cc1ccccc1O2	i
Cc1ccc(OCC(=O)Nc2ccc3oc(C)nc3c2)c(C)c1	i
COc1cccc(-c2nc3cnccn3c2NCCC(=O)Nc2ccc(F)cc2C)c1	28µM*
O=C(Nc1ccc2c(N3CCCC3)ncnc2c1)c1c(F)cccc1F	i
O=C(Nc1ccc2ncnc(N3CCCCC3)c2c1)c1ccsc1	i
COc1ccc(NC(=O)c2cc3c(N4CCSCC4)nc(C)cn3n2)cc1	14µM*
CC1(CCCCc2ccccc2)COc2ccc(C(=O)Nc3cccnc3)cc2N1 (stereo not drawn)	28µM*
Cc1ccc(S(=O)(=O)NCC(=O)O)cc1C	i
Cc1ccc(S(=O)(=O)N2CCC(CCC(=O)NCc3cccc(C)c3)CC2)cc1	i
COc1ccc(NC(=O)c2cnc(SC)nc2-c2ccccc2)cc1OC	i
Cc1cccc(-c2nc3cnccn3c2NCCC(=O)N2CCCCC2)c1	28µM*
COc1cccc(-c2cc3c(=O)n(CCNC(=O)Cc4ccc(Cl)cc4)ccn3n2)c1	i
O=C(CN1C(=O)NC(Cc2c[nH]c3ccccc23)C1=O)Nc1ccccc1F (stereo not drawn)	i
CC1(CCCCc2ccccc2)COc2ccc(C(=O)NCc3cccnc3)cc2N1 (stereo not drawn)	28µM*
COc1ccc(C)cc1NC(=O)c1ccccc1OCC(N)=O	i
CCN(CC)C(=O)CSc1nc(N2CCCC2)c2c(c1C#N)CCCC2	i
CC(C)CCNC(=O)C1(C)CN(S(=O)(=O)c2ccccc2)CC(=O)N1c1ccc2c(c1)OCO2 (stereo not drawn)	i
Cn1ccnc1-c1cn(Cc2scnc2-c2ccccc2)nn1	i
Cc1ccc(C(=O)/C=C/c2ccc(O)cc2)cc1C	i
CCn1ccc(C(=O)NCc2cccnc2N(C)CCc2ccccn2)n1	28µM*
Cc1c(C(=O)NCc2ccc(F)cc2)sc2nc(-c3ccccc3)cn12	i
NCc1ccc(CN2CCCCC2)cc1	i
COc1ccc(NC(=O)N2CCC3(CC2)SCC(=O)N3c2ccc(Cl)cc2)cc1	i
SMILES	KDM5B inh
O=C(NCc1ccc(C(F)(F)F)cc1)c1cc(Br)cn2ccnc12	14µM*
CN(Cc1cc2n(n1)CCNC2)Cc1cnc(-c2ccccc2)s1	i
CCOC(=O)c1ccc2nc(C)cc(Nc3ccc(OC)cc3)c2c1	i
Cc1noc(-c2ccn3c(CNC(=O)c4ccc(F)cc4Cl)nnc3c2)n1	i
COc1ccc(-c2noc(CC3CCN(C(=O)Cc4ccccc4OC)CC3)n2)cc1	i
CCN1CCN(CCNC(=O)c2c(C)nn(-c3ccc(F)cc3)c2-n2cccc2)CC1	i
NC(=O)CNS(=O)(=O)/C=C/c1ccc(Cl)cc1	i
O=C(CNc1ccc(Br)cc1F)N(C1CCCCC1)C1CCS(=O)(=O)C1 (stereo not drawn)	i
COc1cccc(CN2Cc3nc(-c4c(C)noc4C)ccc3OCC2=O)c1	i
c1ccc(OCc2nc(-c3ccc4c(c3)OCCCO4)cs2)cc1	i
CC(=O)NC[C@@H]1C=C(C)[C@H](CC(=O)O)C[C@H]1C(C)C	i
COC[C@@H]1CN(C(=O)CCc2c(C)n[nH]c2C)C[C@H]1c1ccncc1	i
O=C(NCCc1ccccc1)C1CN(S(=O)(=O)c2cccnc2)CC12CCCCC2 (stereo not drawn)	i
COCCC(=O)N1CCC(Oc2ccc(C(=O)N(C)Cc3cc(C)no3)cc2)CC1	i
CCCCNC(=O)Cc1csc2nc(C)c(-c3cc(C)n(-c4ccc(F)cc4)n3)c(=O)n12	28µM*
COc1ccc(OCC2(C)COc3ccc(C(=O)NC4CCC(O)CC4)cc3N2)cc1 (stereo not drawn)	32µM*
CCCn1nc(C(=O)Nc2ncc(Cc3cccc(Cl)c3)s2)ccc1=O	i
O=C(O)CCCC(=O)N1CCN2C(=O)c3cc(Br)ccc3NC(=O)[C@H]2C1	i
O=C(NCc1ccccn1)c1ccc2c(c1)N(C(=O)c1ccc(F)cc1)CC2	i
COc1ccc(C(=O)N2CCN(c3cc(-c4ccc(F)cc4)[nH]n3)CC2)cc1	i
CCOc1ccc2c(n1)CCN(C(=O)c1ccncc1)C2	i
COc1ccc2[nH]c3c(c2c1)CCNC31CCN(C(=O)c2cnccn2)CC1	i
COc1ccc2[nH]c(=O)c(-c3noc(-c4cccs4)n3)cc2c1	i
Cc1ccnn1CC(=O)N(Cc1ccncc1)Cc1cccc(OCCc2ccc(F)cc2)c1	i
N#Cc1cccc(CN[C@H]2[C@H](O)[C@H](O)C[C@@H]2c2ccc(C(F)(F)F)nc2)c1	i
SMILES	KDM5B inh
O=C(Nc1ccc2oc(C3CC3)nc2c1)c1ccc[nH]c1=O	i
O=C(OCc1ccc(F)cc1Br)c1ccc(CN2CCCC2=O)cc1	i
C=CCNC(=O)NC(=O)COC(=O)/C=C/C=C/C	i
COc1cccc(C(=O)Nc2ccc(N3CCN(C(=O)c4ccccc4C)CC3)cc2)c1	i
Fc1cc(Nc2cnc3ccc(-n4ccnc4)nn23)cc(N2CCOCC2)c1	i
COc1cc(=O)n(-c2ccccc2C)nc1C(=O)NCc1ccc2c(c1)OCO2	i

Screening data: PubChem BioAssay, National Center for Advancing Translational Sciences (NCATS)
